# Measured values: PubChem BioAssay
# Calls of active or inactive are those of the source.
# Legend:
# [1] = system: Plasmodium falciparum Sir2 (PF13_0152, Sir2A); experiment: Plasmodium falciparum Sir2A binding compounds – biochemical, small-molecule microarray, 635 nm fluorescence, primary screen (AID 1098); settings: fluorescence 635 nm, higher = more signal;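 also: score merges spot fluorescence intensity with its signal-to-noise ratio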
# [2] = probe aDKK1 binding to arrayed compounds – biochemical, biotinylated probe, 635/667 nm fluorescence, primary screen (AID 1099); settings: small-molecule microarray, higher = more signal;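 also: score merges 667nm spot fluorescence with signal to noise across triplicate slides; reference of the scale not given here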
# [3] = probe aCHRDL2 binding to arrayed compounds – biochemical, biotinylated probe, 635/667 nm fluorescence, primary screen (AID 1100); settings: small-molecule microarray, higher = more signal
# [4] = change in splice reporter luminescence, either direction, cell-based, HEK293, spliceosome inhibition project, primary screen (AID 1101); settings: HEK293 splicing luciferase reporter, 24 h, higher = more signal, called active from +8 up or from −8 down;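 also: HEK293 cells carrying a splicing-competent luciferase reporter gene; test concentration not given here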
# [5] = molecular target: Fibroblast growth factor 10 (Homo sapiens) (UniProt O15520); experiment: compounds binding fibroblast growth factor 10 – biochemical, small-molecule microarray, 635 nm fluorescence, primary screen (AID 1102); settings: FGF10 binding, fluorescence 635 nm, higher = more signal
# [6] = system: glycogen synthase kinase-3 (GSK3A per assay name; protocol says GSK3B); experiment: compounds binding glycogen synthase kinase-3 – biochemical, small-molecule microarray, 635 nm fluorescence, GSK3A, primary screen (AID 1103); settings: fluorescence 635 nm, higher = more signal; also: the record names both GSK3A and GSK3B
# [7] = molecular target: Epidermal growth factor receptor (Homo sapiens) (UniProt P00533); experiment: compounds binding epidermal growth factor receptor – biochemical, small-molecule microarray, 635 nm fluorescence, primary screen (AID 1104); settings: EGFR binding, higher = more signal;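 also: score merges 667 nm emission intensity with spot signal to noise over triplicate slides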
# [8] = molecular target: Follistatin-related protein 3 (Homo sapiens) (UniProt O95633); experiment: compounds binding follistatin-related protein 3 – biochemical, small-molecule microarray, 635 nm fluorescence, primary screen (AID 1105); settings: FSTL3 binding, higher = more signal;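 also: score merges emission near 667 nm and signal to noise per printed spot across three slides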
# [9] = molecular target: Dickkopf-related protein 1 (Homo sapiens) (UniProt O94907); experiment: small molecules binding DKK1 protein – biochemical, small-molecule microarray, 635 nm fluorescence scan, primary screen (AID 1106); settings: higher = more signal;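 also: score merges emission near 667 nm with signal to noise over three replicate slides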
# [10] = system: Inhibin beta A chain (activin A); experiment: small molecules binding activin A – biochemical, small-molecule microarray, 635 nm fluorescence scan, primary screen (AID 1107); settings: INHBA, higher = more signal;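 also: mouse activin A protein probed at 4.33 µg/mL on printed slides; score merges bound-protein fluorescence near 667 nm with spot signal-to-noise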
# Fibroblast growth factor 10 (Homo sapiens), sequence (O15520 whole entry, looked up): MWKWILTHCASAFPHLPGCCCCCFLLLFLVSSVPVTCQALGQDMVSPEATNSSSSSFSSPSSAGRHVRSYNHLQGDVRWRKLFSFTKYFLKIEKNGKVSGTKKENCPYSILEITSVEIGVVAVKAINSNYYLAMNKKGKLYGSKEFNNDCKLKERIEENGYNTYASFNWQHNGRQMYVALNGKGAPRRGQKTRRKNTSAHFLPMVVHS
# Follistatin-related protein 3 (Homo sapiens), sequence (O95633 whole entry, looked up): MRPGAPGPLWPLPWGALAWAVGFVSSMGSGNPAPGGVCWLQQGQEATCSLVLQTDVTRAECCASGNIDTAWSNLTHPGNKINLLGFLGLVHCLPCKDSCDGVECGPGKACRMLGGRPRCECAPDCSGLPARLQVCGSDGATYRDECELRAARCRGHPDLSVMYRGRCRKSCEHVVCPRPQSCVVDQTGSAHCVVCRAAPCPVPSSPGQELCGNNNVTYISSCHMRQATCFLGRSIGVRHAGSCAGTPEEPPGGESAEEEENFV
# Epidermal growth factor receptor (Homo sapiens), sequence (P00533 whole entry, looked up): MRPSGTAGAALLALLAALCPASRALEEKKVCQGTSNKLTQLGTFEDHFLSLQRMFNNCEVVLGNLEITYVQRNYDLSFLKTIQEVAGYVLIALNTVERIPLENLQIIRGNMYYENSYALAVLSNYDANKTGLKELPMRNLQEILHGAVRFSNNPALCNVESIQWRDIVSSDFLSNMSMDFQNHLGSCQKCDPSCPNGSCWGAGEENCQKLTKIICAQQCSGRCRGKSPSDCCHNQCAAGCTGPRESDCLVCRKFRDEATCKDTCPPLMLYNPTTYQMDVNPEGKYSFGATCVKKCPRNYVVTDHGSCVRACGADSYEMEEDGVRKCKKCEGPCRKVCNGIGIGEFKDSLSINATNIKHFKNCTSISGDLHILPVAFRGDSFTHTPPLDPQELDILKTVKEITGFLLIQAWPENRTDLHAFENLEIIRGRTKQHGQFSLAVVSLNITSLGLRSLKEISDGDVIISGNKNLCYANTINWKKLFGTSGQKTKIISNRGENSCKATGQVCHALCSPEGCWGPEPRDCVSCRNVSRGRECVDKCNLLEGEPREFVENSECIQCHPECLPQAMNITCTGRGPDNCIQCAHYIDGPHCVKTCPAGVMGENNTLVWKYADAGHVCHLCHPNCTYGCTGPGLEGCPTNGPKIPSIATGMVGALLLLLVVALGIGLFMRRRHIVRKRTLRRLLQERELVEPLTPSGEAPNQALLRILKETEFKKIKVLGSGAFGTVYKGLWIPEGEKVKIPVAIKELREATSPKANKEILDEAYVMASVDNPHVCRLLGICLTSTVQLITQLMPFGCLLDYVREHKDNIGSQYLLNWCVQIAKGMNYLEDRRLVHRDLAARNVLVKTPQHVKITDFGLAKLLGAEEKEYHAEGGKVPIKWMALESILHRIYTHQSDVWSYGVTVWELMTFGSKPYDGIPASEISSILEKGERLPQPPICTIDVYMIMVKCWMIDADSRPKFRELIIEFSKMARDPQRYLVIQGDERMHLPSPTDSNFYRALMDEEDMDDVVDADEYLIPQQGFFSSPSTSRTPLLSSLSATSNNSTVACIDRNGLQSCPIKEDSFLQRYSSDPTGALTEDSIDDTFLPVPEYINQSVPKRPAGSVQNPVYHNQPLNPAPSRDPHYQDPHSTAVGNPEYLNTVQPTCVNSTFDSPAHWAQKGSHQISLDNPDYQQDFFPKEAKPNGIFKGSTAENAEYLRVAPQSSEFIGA
# Dickkopf-related protein 1 (Homo sapiens), sequence (O94907 whole entry, looked up): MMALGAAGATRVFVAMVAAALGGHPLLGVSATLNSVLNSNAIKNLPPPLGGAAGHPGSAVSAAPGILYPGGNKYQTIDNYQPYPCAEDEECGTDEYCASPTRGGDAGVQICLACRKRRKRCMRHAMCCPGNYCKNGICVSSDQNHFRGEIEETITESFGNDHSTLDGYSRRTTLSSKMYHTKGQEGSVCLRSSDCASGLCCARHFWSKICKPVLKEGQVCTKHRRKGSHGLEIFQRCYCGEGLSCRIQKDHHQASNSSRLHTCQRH
structure (smiles),measurement,setting,value
O=C1O[C@@H](c2ccccc2)[C@@H](c2ccccc2)N2[C@@H](c3ccccc3OCCO)[C@]3(C(=O)Nc4ccc(C#CCCO)cc43)[C@@H](C(=O)N3CCN(c4ncccn4)CC3)[C@H]12,composite z-score,[1],0.879
same,composite z-score,[2],-0.0415
same,composite z-score,[3],0.225
same,z-score,[4],-1.09 (inactive)
same,composite z-score,[5],0.376
same,composite z-score,[6],0.649
same,composite z-score,[7],-0.022
same,composite z-score,[8],0.315
same,composite z-score,[9],0.464
same,composite z-score,[10],-0.055
COC(=O)C1(Cc2ccccc2)C=C2C(=C(c3ccccc3)C(=O)C2C)CN1 (stereo not given),composite z-score,[1],-0.208
same,composite z-score,[2],1.88
same,composite z-score,[3],1.39
same,z-score,[4],0.388 (inactive)
same,composite z-score,[5],1.03
same,composite z-score,[6],-0.731
same,composite z-score,[7],-0.544
same,composite z-score,[8],-0.147
same,composite z-score,[9],-0.89
same,composite z-score,[10],1.69
C[C@@H](OCc1ccccc1)C1NC(=O)[C@@]23C(=O)N[C@@H](Cc4ccccc4)C2[C@H](C)[C@@]2(C)O[C@H]2C3/C=C/C/C=C\CNC(=O)CNC1=O (stereo not given in full),composite z-score,[1],1.4
same,composite z-score,[2],-0.354
same,composite z-score,[3],-0.217
same,z-score,[4],0.848 (inactive)
same,composite z-score,[5],-0.389
same,composite z-score,[6],-0.764
same,composite z-score,[7],-0.497
same,composite z-score,[8],-0.467
same,composite z-score,[9],-0.166
same,composite z-score,[10],1.57
COc1ccc([Si](C)(C)[C@@H]2[C@@H](CCO)O[C@]3(C(=O)N(Cc4cccc(N5C(=O)c6ccccc6Oc6ccccc65)c4)c4ccccc43)[C@H]2C)cc1,composite z-score,[1],0.307
same,composite z-score,[2],0.0163
same,composite z-score,[3],0.444
same,z-score,[4],-1.19 (inactive)
same,composite z-score,[5],-0.502
same,composite z-score,[6],-0.735
same,composite z-score,[7],-0.717
same,composite z-score,[8],-0.491
same,composite z-score,[9],-0.812
same,composite z-score,[10],0.233
Cc1c(NC(=O)/C(C#N)=C/C=C/c2ccccc2[N+](=O)[O-])c(=O)n(-c2ccccc2)n1C,composite z-score,[1],1.03
same,composite z-score,[2],-0.0194
same,composite z-score,[3],0.147
same,z-score,[4],4.71 (inactive)
same,composite z-score,[5],0.386
same,composite z-score,[6],0.417
same,composite z-score,[7],0.187
same,composite z-score,[8],0.71
same,composite z-score,[9],0.446
same,composite z-score,[10],0.0089
O=C(O)[C@H]1C[C@H]2C(=O)N3CCC[C@H]3C(=O)N2[C@H]1c1cccc(OCCO)c1,composite z-score,[1],1.6
same,composite z-score,[2],0.0484
same,composite z-score,[3],0.0998
same,z-score,[4],-0.184 (inactive)
same,composite z-score,[5],0.262
same,composite z-score,[6],0.486
same,composite z-score,[7],0.0626
same,composite z-score,[8],0.384
same,composite z-score,[9],0.884
same,composite z-score,[10],-0.0254
CCCc1cccc(=O)o1,composite z-score,[1],0.521
same,composite z-score,[2],-0.161
same,composite z-score,[3],-0.401
same,z-score,[4],-0.396 (inactive)
same,composite z-score,[5],0.215
same,composite z-score,[6],1.04
same,composite z-score,[7],-0.21
same,composite z-score,[8],0.182
same,composite z-score,[9],0.646
same,composite z-score,[10],1.06
C=C[C@@H](COC(C)=O)NS(=O)(=O)c1ccc(Br)cc1,composite z-score,[1],0.549
same,composite z-score,[2],-0.103
same,composite z-score,[3],-0.0829
same,z-score,[4],23.4 (active)
same,composite z-score,[5],0.172
same,composite z-score,[6],0.444
same,composite z-score,[7],0.118
same,composite z-score,[8],0.412
same,composite z-score,[9],0.77
same,composite z-score,[10],0.361
COC(=O)[C@@]1(Cc2ccccc2)[C@H]2c3cc(C(=O)N4CCCC4)[nH]c3C[C@H]2CN1C(=O)c1ccccc1,composite z-score,[1],1.1
same,composite z-score,[2],0.865
same,composite z-score,[3],0.91
same,z-score,[4],-0.0516 (inactive)
same,composite z-score,[5],-0.486
same,composite z-score,[6],0.0863
same,composite z-score,[7],-0.478
same,composite z-score,[8],-0.444
same,composite z-score,[9],-0.988
same,composite z-score,[10],0.916
COCCOC(=O)N1C(=O)[C@@]2(c3cc(C#CCNC(N)=O)ccc31)[C@H](C(=O)N1CCCCCCC1)[C@H]1C(=O)O[C@H](c3ccccc3)[C@H](c3ccccc3)N1[C@@H]2c1ccc(O)cc1,composite z-score,[1],1.25
same,composite z-score,[2],-0.124
same,composite z-score,[3],0.526
same,z-score,[4],0.392 (inactive)
same,composite z-score,[5],0.527
same,composite z-score,[6],1
same,composite z-score,[7],0.734
same,composite z-score,[8],1.28
same,composite z-score,[9],0.751
same,composite z-score,[10],1.27
CN(C)C(=O)[C@]1(CCC(=O)OC(C)(C)C)N=C(c2ccc(OCCCO)cc2)O[C@@H]1c1ccccc1,composite z-score,[1],0.11
same,composite z-score,[2],0.937
same,composite z-score,[3],1.01
same,z-score,[4],-0.403 (inactive)
same,composite z-score,[5],0.617
same,composite z-score,[6],1.11
same,composite z-score,[7],-0.0133
same,composite z-score,[8],0.011
same,composite z-score,[9],-0.136
same,composite z-score,[10],0.12
CC(C)(C)OC(=O)CC[C@]1(C(=O)NCCN2CCOCC2)N=C(c2ccc(OCCCO)cc2)O[C@H]1c1ccccc1N=[N+]=[N-],composite z-score,[1],1.63
same,composite z-score,[2],0.99
same,composite z-score,[3],1.12
same,z-score,[4],-1.03 (inactive)
same,composite z-score,[5],0.177
same,composite z-score,[6],1.17
same,composite z-score,[7],0.303
same,composite z-score,[8],0.361
same,composite z-score,[9],-0.235
same,composite z-score,[10],1.24
O=C1NC(=O)C2C1C=CC(C(O)c1ccc(Br)cc1)N2Nc1ccccn1 (stereo not given),composite z-score,[1],0.246
same,composite z-score,[2],0.71
same,composite z-score,[3],0.662
same,z-score,[4],-0.141 (inactive)
same,composite z-score,[5],0.557
same,composite z-score,[6],0.389
same,composite z-score,[7],0.12
same,composite z-score,[8],0.28
same,composite z-score,[9],1.27
same,composite z-score,[10],1.37
CC[C@@H]1[C@H]2C3C(=O)N(CC)C(=O)C3CC(=O)[C@H]2[C@H](c2ccc(C)cc2)N1S(=O)(=O)c1ccc(C)cc1 (stereo not given in full),composite z-score,[1],1.11
same,composite z-score,[2],0.415
same,composite z-score,[3],0.46
same,z-score,[4],0.16 (inactive)
same,composite z-score,[5],0.894
same,composite z-score,[6],1.27
same,composite z-score,[7],0.183
same,composite z-score,[8],0.955
same,composite z-score,[9],0.0029
same,composite z-score,[10],0.617
COc1ccc([Si](C)(C)[C@H]2[C@H](CCn3cc([C@H](O)c4ccccc4)nn3)O[C@@]3(C(=O)N(Cc4cccc(N5C(=O)c6cccc7cccc5c67)c4)c4ccccc43)[C@@H]2C)cc1,composite z-score,[1],0.661
same,composite z-score,[2],-0.0526
same,composite z-score,[3],0.837
same,z-score,[4],-0.762 (inactive)
same,composite z-score,[5],-0.718
same,composite z-score,[6],-1.22
same,composite z-score,[7],-1.04
same,composite z-score,[8],-1.4
same,composite z-score,[9],-1.66
same,composite z-score,[10],-0.456
C=CCOC(=O)[C@H]1[C@@H]2C(=O)O[C@@H](c3ccccc3)[C@@H](c3ccccc3)N2[C@@H](c2ccc(OCCOC(=O)[C@H]3C[C@H]4C(=O)N[C@@H](Cc5ccccc5)C(=O)N4[C@H]3c3ccc(O)cc3)cc2)[C@]12C(=O)Nc1ccc(I)cc12,composite z-score,[1],1.34
same,composite z-score,[2],-0.188
same,composite z-score,[3],-0.485
same,z-score,[4],0.354 (inactive)
same,composite z-score,[5],1.26
same,composite z-score,[6],0.98
same,composite z-score,[7],0.625
same,composite z-score,[8],1.46
same,composite z-score,[9],1.27
same,composite z-score,[10],0.0385
CN(C)CCCCNC(=O)[C@H]1C[C@H]2C(=O)N3CCC[C@H]3C(=O)N2[C@H]1c1ccc(O)cc1,composite z-score,[1],0.0292
same,composite z-score,[2],-1.21
same,composite z-score,[3],-0.65
same,z-score,[4],-2.27 (inactive)
same,composite z-score,[5],-1.51
same,composite z-score,[6],-0.0328
same,composite z-score,[7],-0.364
same,composite z-score,[8],0.398
same,composite z-score,[9],-0.414
same,composite z-score,[10],-0.984
